# Test results reported in the supplement of paper PMC3342239.
# Counter-ions that a name gives are not always drawn.
# Test system: Saccharomyces cerevisiae
# Assay: fraction of cells in G1 phase (DNA content, flow cytometry); higher = more cells with unreplicated DNA (G1 delay)
# Details: temperature: 30 C; YPD; JTY2953 pdr5 snq2 (sensitized); drug added to: cultures diluted from stationary phase; 6-7 h
# Method: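 S. cerevisiae cultures in YPD at 30°C were treated with each drug of the Enzo FDA-approved library at 20 µg/ml (final µM given per drug). Cells were fixed after 6–7 h (S1) or 6 h (S2), or after 4.33 h for BY4741 (S3), then stained with SYTOX Green. %G1 is the Dean-Jett-Fox G1 peak area divided by the G1+G2/M peak areas, written as a fraction and averaged over at least two independent experiments. DMSO reference: mean ~0.49; >0.60 is called High G1 and <0.3876 Low G1. Scale: lower means mitotic delay.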
row,Structure (SMILES),fraction of cells in G1 phase
1,NCC1(CC(=O)O)CCCCC1 [Gabapentin] (116.794 µM),0.543
2,COc1ccc(C(CN(C)C)C2(O)CCCCC2)cc1 (stereo unspecified) [Venlafaxine HCl] (72.0954 µM),0.453
3,c1ccc2c(c1)OCC(C1=NCCN1)O2 (stereo unspecified) [Idazoxan] (97.9286 µM),0.48
4,CC(CCc1ccccc1)NC(C)C(O)c1ccc(O)cc1 (stereo unspecified) [Buphenine] (59.5415 µM),0.512
5,Cc1cccc(C)c1NC1=NCCCS1 [Xylazine HCl] (90.7693 µM),0.506
6,COc1cccc(C2(O)CCCCC2CN(C)C)c1 (stereo unspecified) [Tramadol HCl] (75.935 µM),0.492
